Where “and” joins values, the source holds several entries; their conditions need not be identical. Equal entries are not always repeated. About 2,200 (0.76%) of roughly 290,000 compounds were called active. Rule as the data show it: active = inhibition above about 30%; inconclusive = no clear call, values can overlap the other calls; inactive = below that. The sample as a whole holds a higher share of actives than the screen did.
Target: Protein RecA (Mycobacterium tuberculosis (strain ATCC 25618 / H37Rv)) (UniProt P9WHJ3)
Sequence (P9WHJ3 whole entry, looked up): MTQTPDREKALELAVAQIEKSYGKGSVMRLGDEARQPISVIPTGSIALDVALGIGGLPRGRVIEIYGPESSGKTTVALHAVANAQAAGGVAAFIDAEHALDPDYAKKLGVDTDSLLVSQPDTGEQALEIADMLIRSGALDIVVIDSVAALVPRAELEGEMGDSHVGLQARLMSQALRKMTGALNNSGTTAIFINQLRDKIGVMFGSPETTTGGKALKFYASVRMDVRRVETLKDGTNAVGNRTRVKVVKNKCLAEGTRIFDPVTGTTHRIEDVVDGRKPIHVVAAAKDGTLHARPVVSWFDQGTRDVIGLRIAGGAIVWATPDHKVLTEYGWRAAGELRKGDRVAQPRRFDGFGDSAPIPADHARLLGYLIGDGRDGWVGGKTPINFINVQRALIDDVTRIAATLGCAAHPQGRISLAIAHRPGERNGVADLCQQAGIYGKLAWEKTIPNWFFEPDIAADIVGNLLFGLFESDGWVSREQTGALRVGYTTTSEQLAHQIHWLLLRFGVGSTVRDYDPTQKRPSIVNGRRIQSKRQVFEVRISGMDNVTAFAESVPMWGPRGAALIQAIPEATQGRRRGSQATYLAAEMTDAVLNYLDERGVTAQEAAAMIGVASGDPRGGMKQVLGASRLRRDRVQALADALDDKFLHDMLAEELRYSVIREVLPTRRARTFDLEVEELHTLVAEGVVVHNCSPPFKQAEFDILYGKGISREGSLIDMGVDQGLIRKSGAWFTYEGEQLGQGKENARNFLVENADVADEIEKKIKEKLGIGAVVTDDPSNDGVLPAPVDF
Experiment: Mtb RecA intein splicing inhibitors, primary screen, biochemical, fluorescence, HTS (AID 2221);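 also: 0% = vehicle wells and 100% = reference inhibitor control wells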
Conditions: cell-free RecA intein splicing, stronger effect = higher value, concentration not given here

| Compound | inhibition |
| --- | --- |
| CC(CNc1ccc([N+](=O)[O-])c2cccnc12)Nc1c([N+](=O)[O-])cc(C(F)(F)F)cc1[N+](=O)[O-] (configuration not stated) | 1.36% (inactive) |
| O=C(Nc1ccccc1)c1ccc(NC(=O)c2cccs2)cc1 | -3.07% (inactive) |
| CC(=O)c1sc(NC(=O)C2=NN(c3ccccc3)C(=O)CC2)nc1C | -1.59% (inactive) |
| CCC(C)[C@H](NC(=O)N1CCn2c1nc1ccccc12)C(=O)NCc1ccc(OC)cc1 (some centres not stated) | 2.07% (inactive) |
| O=C(CN1C(=O)CC(c2ccccc2)=Nc2ccccc21)NC1CCCCC1 | -1.07% (inactive) |
| Cc1ccc(CC2C(=O)N(c3ccc(F)cc3)C(=O)C2C)cc1 (configuration not stated) | -0.367% (inactive) |
| COC(=O)CC1=NN(c2nc(C)cc(C)n2)C(=O)C1 | 36.2% (active) |
| COc1cccc(CNC(=O)C2CCCN(c3ncnc4c3nc3n4CCCCC3)C2)c1 (configuration not stated) | 3.28% (inactive) |
| O=C(c1ccc(Cl)cc1)c1cnc(Nc2ccccc2)s1 | -1.16% (inactive) |
| CC(=O)c1cccc(NC(=O)c2ccncc2)c1 | -0.301% (inactive) |
| C=CCOc1ccc(/C=C2/C(=O)ON=C2C)cc1OCC | 0.545% (inactive) |
| C[C@H](C(=O)CC(=O)OC(C)(C)C)[C@H](O)c1ccc(C(F)(F)F)cc1 | 0.927% (inactive) |
| Cc1n[nH]c(C)c1S(=O)(=O)N1CCCC(C(=O)Nc2ccc(Br)cc2)C1 (configuration not stated) | -13.2% (inactive) |
| COc1c(O)ccc2c1CN1CCc3cc4c(cc3C1C2)OCO4 (configuration not stated) | 68.5% (active) |
| Nc1[nH]c(=S)nc2nc(-c3ccccc3)c(-c3ccccc3)nc12 | -3.24% (inactive) |
| COc1ccccc1OCCCCCCN1CCN(C)CC1 | -1.55% (inactive) |
| Cc1oc2cc([N+](=O)[O-])c(O)c([N+](=O)[O-])c2c1C(=O)c1ccc(Br)cc1 | 41.5% (active) |
| Oc1ccc(/C=N/Nc2nc(-c3ccccc3F)nc3ccccc23)c(O)c1 | 10.7% (inactive) |
| COc1ccc(-c2csc(Nc3ccc(O)cc3)n2)cc1 | 33.3% (active) |
| CC(=O)N(Cc1cc(=O)[nH]c2ccccc12)c1ccc(C)cc1C | 2.74% (inactive) |
| CCCn1nc(C(=O)NNC(=O)CSCC(=O)Nc2cc(C)on2)c2ccccc2c1=O | 1.67% (inactive) |
| Cc1ccc(Nc2ccc(C(N)=O)cc2[N+](=O)[O-])cc1 | 2.38% (inactive) |
| Cc1cc(C)c(NC(=O)CN2C(=O)NC(Cc3ccccc3)C2=O)c(C)c1 (configuration not stated) | 0.835% (inactive) |

| Compound | inhibition |
| --- | --- |
| Cc1ccc(Cl)cc1NC(=O)C1CCN(S(C)(=O)=O)CC1 | 4.05% (inactive) |
| COc1ccc(C(=O)NC2CC(C)(C)NC(C)(C)C2)cc1OC | 0.554% (inactive) |
| CCCc1[nH]nc2c1C(c1ccc(OC)c(Cn3nc(C)c(Br)c3C)c1)C(C#N)=C(N)O2 (configuration not stated) | 16.3% (inactive) |
| Cc1ccc(C(=O)N/N=C\c2cc(Br)c(Br)o2)cn1 | 32% (active) |
| Cc1ccc(SCc2cc(=O)[nH]c(N3CCCCC3)n2)cc1 | 1.86% (inactive) |
| O=C(NCCCn1ccnc1)c1cc(Br)c(Br)s1 | -6.96% (inactive) |
| CCc1ccc2nc(Nc3ncc(C(C)=O)c(C)n3)nc(C)c2c1 | 1.55% (inactive) |
| COc1ccccc1N1CCN(S(=O)(=O)c2ccc(Cl)cc2)CC1 | 13.3% (inactive) |
| C/C(N)=C(/C#N)C(=O)COC(=O)C1=NN(c2ccccc2)C(=O)CC1 | -0.739% (inactive) |
| S=C(Nc1ccc(Cl)cc1Cl)N1CCCC1 | -0.599% (inactive) |
| COc1ccc(NC(=O)C(NC(C)=O)C(=O)NCc2ccccc2Cl)cc1 (configuration not stated) | -12.2% (inactive) |
| Cc1cc2[nH]ncc2cc1NC(=S)NC(=O)c1ccccc1 | 38.6% (active) |
| COC(=O)CC1=NN(c2ccccc2)C(=O)C1 | 76.6% (active) |
| C=CS(=O)c1sc(Cl)c(N2CCOCC2)c1[N+](=O)[O-] (configuration not stated) | 33.8% (active) |
| CCOC(=O)/C(=N\Nc1ccccc1[N+](=O)[O-])c1csc(Nc2ccccc2)n1 | -3.85% (inactive) |
| CCN(CC)S(=O)(=O)c1ccc(Cl)c(NC(=O)c2ccncc2)c1 | -0.0873% (inactive) |
| COc1ccc(N2CCN(C(=O)C3CCN(S(=O)(=O)c4ccc(C)cc4)CC3)CC2)cc1 | -2.81% (inactive) |
| COc1ccc(N(C(=O)c2snc(C(N)=O)c2N)C(C(=O)NC2CCCC2)c2ccc(C)o2)c(OC)c1 (configuration not stated) | 5.96% (inactive) |
| Cn1c(SCC(=O)c2ccccc2)ncc(C(=O)Nc2ccc(F)cc2)c1=O | -0.487% (inactive) |
| CC1=NNC(=O)C1CCC(=O)N/N=C\c1cccc(Cl)c1 (configuration not stated) | -2.34% (inactive) |
| Cc1ccc(-c2nc(SCC(=O)Nc3ccccc3OC(F)F)c3c(C)c(C(=O)O)sc3n2)cc1 | 2.99% (inactive) |
| CCSc1nnc(NC(=O)c2ccc(C)cc2)s1 | 2.42% (inactive) |
| O=C(N/N=C/c1c(Cl)[nH]c2ccccc12)c1sc2ccccc2c1Cl | 3.69% (inactive) |

| Compound | inhibition |
| --- | --- |
| CCOC(=O)c1c(S(=O)(=O)NCC(=O)Nc2ccc(C)cc2)c(C)n(C)c1C | -0.878% (inactive) |
| CC(C)CC(=O)Nc1nnc(S(=O)(=O)N(C)c2ccc(Cl)cc2)s1 | -1.1% (inactive) |
| COc1ccc(C2/C(=C(/O)c3ccccc3)C(=O)C(=O)N2C)c(OC)c1 (configuration not stated) | 1.48% (inactive) |
| Cc1c(Cl)cccc1NC(=O)CCC(=O)N/N=C/c1ccco1 | -1.26% (inactive) |
| COc1ccc(-c2cc(C(=O)Nc3ccccc3O)c3ccccc3n2)cc1 | -0.565% (inactive) |
| CCCCN1C(=O)/C(=C(/C#N)C(N)=O)c2ccccc21 | 1.79% (inactive) |
| COc1ccc(N=C(C)c2sc3ccccc3c2O)cc1 | 0.51% (inactive) |
| NC(=O)C1CCN(C(=O)c2ccc(-c3ccccc3)cc2)CC1 | -3.02% (inactive) |
| CN(c1cccc(NC(=O)Nc2ccc(Cl)cc2)c1)S(C)(=O)=O | 4.89% (inactive) |
| CN(C)c1ccc(NC(=O)c2ccncc2)c2ccccc12 | 32.8% (active) |
| CCCCCCCCCCOC(=O)Cn1c(COc2ccc(C)cc2)[n+](C)c2ccccc21 | 51.7% (active) |
| S=C(NCC1COc2ccccc2O1)Nc1ccc(Br)cc1 (configuration not stated) | 2.68% (inactive) |
| Cc1cccc(NC(=O)NC(=S)NC(=O)c2ccccc2)c1 | 1.58% (inactive) |
| N#Cc1nc(N)nc(N(c2ccccc2)c2ccccc2)n1 | 37.4% (active) |
| O=C(C1CCN(Cc2ccc(Cl)cc2)CC1)N1CCN(Cc2ccc3c(c2)OCO3)CC1 | -0.0543% (inactive) |
| CCOC(=O)C(CC)Sc1ncnc2c1nnn2-c1ccc(F)cc1 (configuration not stated) | 36.6% (active) |
| CCc1cccc2c3c([nH]c12)C(CC)(CC(=O)O)OCC3 (configuration not stated) | -3.9% (inactive) |
| CCOC(=O)c1cc(S(=O)(=O)NCCc2ccc(OC)c(OC)c2)cn1C | -0.521% (inactive) |
| O=C1c2cccc3c([N+](=O)[O-])ccc(c23)C(=O)N1CC1CCCO1 (configuration not stated) | -70.4% (inactive) |
| COc1ccc(C(=O)NC2CC(C)(C)Cc3c2cnn3-c2ccccc2C)o1 (configuration not stated) | 3.96% (inactive) |
| Cc1[nH]n(C)c(=O)c1C(=O)c1c(-c2c(Cl)cccc2Cl)noc1C | 77.1% (active) |
| O=C(O)c1cccc(S(=O)(=O)Nc2ccc(O)cc2Sc2nc3ccccc3s2)c1 | -3.82% (inactive) |
| COC(=O)c1nc(NC(=O)c2ccc(Cl)cc2)n[nH]1 | -2.52% (inactive) |

| Compound | inhibition |
| --- | --- |
| NC(=O)c1cc(S(=O)(=O)NCCCc2ccco2)cs1 | -6.35% (inactive) |
| Cc1cc(C(=O)N/N=C/c2ccccc2[N+](=O)[O-])c(C)o1 | -1.48% (inactive) |
| O=C(CCS(=O)(=O)c1ccccc1Cl)Nc1ccc(S(=O)(=O)Nc2ncccn2)cc1 | -0.502% (inactive) |
| COc1ccc(-c2cc(C(=O)n3cnc4ccccc43)c3ccccc3n2)cc1 | 37.7% (active) |
| CCC(C)N(C(=O)Cn1nc(C)c([N+](=O)[O-])c1C)C1CCS(=O)(=O)C1 (configuration not stated) | 2.19% (inactive) |
| O=C(CCN1C(=O)[C@@H]2Cc3ccccc3CN2C1=O)NCCc1ccccc1 | -9.37% (inactive) |
| Nc1nc(-c2ccccc2)cc(-c2ccccc2)n1 | 6.87% (inactive) |
| COCc1[nH]nc2c1C(C1C=CCCC1)C(C#N)=C(N)O2 (configuration not stated) | -0.266% (inactive) |
| COc1ccc(-c2nnc(SCC(=O)c3ccc4c(c3)OCCO4)o2)cc1 | 0.107% (inactive) |
| CCOC(=O)N1CCC(c2cc(=O)n(-c3ccccc3)[nH]2)CC1 | 95.5% (active) |
| Cc1oc2c(c1C(=O)N1CCOCC1)C(=O)c1ccccc1C2=O | 86% (active) |
| COc1ccc(C2NC(=S)NC3=C2CCc2ccccc23)cc1OC (configuration not stated) | 45.9% (active) |
| COC(=O)[C@H]1[C@H]2C[C@H]3c4[nH]c5ccccc5c4CCN3C[C@@H]2CC[C@@H]1O | 0.605% (inactive) and -6.9% (inactive) |
| CCOC(=O)c1cc(NC(=O)c2ccc(Cl)cc2)c(=O)oc1-c1ccccc1 | -0.694% (inactive) |
| Cc1ccccc1C(=O)N1CCC(C(=O)Nc2ccc(S(=O)(=O)N(C)C(C)C)cc2)CC1 | 0.242% (inactive) |
| COc1ccccc1/C=C/C(=O)NC(=S)N1CCOCC1 | 1.89% (inactive) |
| CN(C(=O)CSc1nnc(N)s1)c1c(N)n(Cc2ccccc2)c(=O)[nH]c1=O | -0.327% (inactive) |
| O=C1N[C@H](Cc2ccccc2)C(=O)N[C@H]1Cc1cn(S(=O)(=O)c2ccccc2)c2ccccc12 | 2.29% (inactive) |
| COc1cc(OC)c(S(=O)(=O)Nc2ccccc2C(=O)O)cc1S(=O)(=O)Nc1ccccc1C(=O)O | -1.6% (inactive) |
| Cc1ccc(/C=C2\SC(=S)N(CCC(=O)Nc3ccc(O)cc3)C2=O)cc1 | 3.35% (inactive) |
| Cc1nnc(NC(=O)C(c2ccccc2)c2ccccc2)s1 | 1.12% (inactive) |
| O=C(CSc1nc(Nc2ccccc2)nc(N2CCOCC2)n1)Nc1cc(Cl)ccc1O | 2.06% (inactive) |
| COc1cc(C(=O)NCc2ccc3c(c2)cc(C)n3C)cc(OC)c1OC | 1.47% (inactive) |

— PubChem BioAssay AID2221 (Broad Institute, 2009)
